PABP FP inh – PABP-poly(A) binding inhibition | P11940 | PABP-poly(A) RNA binding, fluorescence polarization | calls only at 35 µM | 290,000 compounds, 1% hits;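 note: calls also rest on retests at 20 µM and on dose response follow-up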
AI-2 QS modul – modulates the Vibrio harveyi AI-2 quorum sensing system | Vibrio harveyi JMH597 AI-2 luminescence/OD600 ratio, 9 h; stronger effect = lower value; strain lacks LuxN and CqsS sensors; 0 = neutral-control median | activity change, % at 7.5 µM | 300,000 compounds, 0.4% hits; in the data active = activity change below about -75%, passing the limit was not always enough; inconclusive = no clear call, values can overlap the other calls;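 note: luminescence divided by OD600 gain over 9 h not by final OD600 alone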
PHOSPHO1 block – PHOSPHO1 (human) inhibition; Q8TCT1; recombinant PHOSPHO1, absorbance phosphatase assay; inhibition, % at 13.3 µM; 290,000 compounds, 1.1% hits; in the data active = inhibition above about 60%
Target sequence (Q8TCT1 whole entry, looked up): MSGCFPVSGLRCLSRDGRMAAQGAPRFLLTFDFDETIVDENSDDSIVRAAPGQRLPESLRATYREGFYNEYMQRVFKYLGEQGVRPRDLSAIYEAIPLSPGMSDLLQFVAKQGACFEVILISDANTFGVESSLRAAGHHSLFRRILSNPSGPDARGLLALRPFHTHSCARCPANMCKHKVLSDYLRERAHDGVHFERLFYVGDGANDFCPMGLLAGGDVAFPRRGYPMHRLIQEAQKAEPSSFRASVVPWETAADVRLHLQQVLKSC
eIF4H inh – inhibitors of RNA binding by human eIF4H | Q15056 | eIF4H fluorescence polarization binding assay | inhibition, % at 35 µM | 290,000 compounds, 0.94% hits;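 note: calls also rest on retests at 20 µM and on dose response follow-up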
MLLE-PAM2 inh – inhibitors of microRNA-mediated deadenylation, human PABP1 MLLE binding | inhibition, % at 20 µM | GST-MLLE / FITC-PAM2 fluorescence polarization | AID 588489 | P11940 | 360,000 compounds, 0.36% hits; in the data active = inhibition above about 35%, passing the limit was not always enough;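 note: plate controls were DMSO wells with GST-MLLE for no effect and wells lacking GST-MLLE protein for full effect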
ABCB6 inh MLPCN – human ABCB6 transporter inhibition; Q9NP58; K562-ABCB6 porphyrin accumulation, flow cytometry, 1 h; stronger effect = lower value; fluorescence ratio to DMSO, % at 10 µM; 360,000 compounds, 0.19% hits; AID 602162;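 active = fluorescence ratio to DMSO below 75%, the collection mean minus 3 SD; inconclusive = too few cells collected in the well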;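 note: signal is porphyrin accumulated inside mitochondria; 100% equals median channel fluorescence of DMSO control wells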
JMH597 growth rt – retest Vibrio harveyi JMH597 growth inhibition; OD600 absorbance, 9 h; lacks LuxN and CqsS sensors; shares compounds with AI-2 QS modul; growth inhibition, % at 7.5 µM; 750 compounds, 1% hits;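 active = every replicate shows growth inhibition above 50%; inconclusive = at least half, but not all, replicates pass that cutoff; inactive = fewer than half of replicates pass it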
BB721 const-QS lum – retest counter-screen: luminescence loss in constitutive-on quorum sensing strain BB721; shares compounds with AI-2 QS modul; Vibrio harveyi BB721 luminescence, 9 h; inhibition, % at 7.5 µM; 750 compounds, 95% hits; AID 2727;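 active = inhibition above about 80% in every replicate, not just on average, limit read from the data; inconclusive = at least half of replicates past the limit, but not all; inactive = fewer than half of replicates past the limit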
BB721 growth rt – retest Vibrio harveyi BB721 growth inhibition. AID 2728. shares compounds with AI-2 QS modul. 750 compounds, 3% hits. OD600 absorbance, 9 h. growth inhibition, % at 7.5 µM;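 active = every replicate shows growth inhibition above 50%; inconclusive = at least half but not all replicates above 50% inhibition; inactive = under half of replicates above 50% inhibition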
AI-2 QS JMH597 – Vibrio harveyi AI-2 signaling luminescence modulation – JMH597 strain, confirmation. shares compounds with AI-2 QS modul. Vibrio harveyi JMH597 AI-2 quorum sensing luminescence, 9 h; luxN and CqsS knockout, AI-2 only. inhibition, % at 7.5 µM. 750 compounds, 97% hits. AID 2736;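 active = every replicate shows more than 75% inhibition of signal versus neutral control wells; inconclusive = half to three quarters of replicates exceed 75% inhibition; inactive = fewer than half of replicates exceed 75% inhibition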
* hit, by the source's call; i = inactive; ? = inconclusive; / = no result given. The list is not random: actives were taken first. Their share in the collection is about 2.6%. Unless noted, the rule behind the calls is not given here.

SMILES	PABP FP inh	AI-2 QS modul	PHOSPHO1 block	eIF4H inh	MLLE-PAM2 inh	ABCB6 inh MLPCN	JMH597 growth rt	BB721 const-QS lum	BB721 growth rt	AI-2 QS JMH597
N#Cc1c(N)n[nH]c1-c1cc2c([nH]1)CCCC2	i	16	-6	5	11	97	/	/	/	/
C[n+]1ccccc1/C=N/O	i	16	6	0	2	103	/	/	/	/
Cc1cccc(NC(=O)CO/N=C/c2ccc3c(c2)OCO3)c1	i	-89*	-6	0	-9	101	12	96*	22	97*
Clc1ccc2oc(SCc3cccnc3)nc2c1	i	-81*	28	-2	-14	90	1	97*	15	96*
Cc1cn([C@H]2C[C@H](O)[C@@H](/C=C/C(=O)NCCc3ccc4c(c3)OCO4)O2)c(=O)[nH]c1=O	/	/	/	/	-9	101	/	/	/	/
CCSc1nc(=O)n(-c2ccccc2)c(C)c1C(C)=O	i	8	-26	-17	-6	95	/	/	/	/
COc1ccc(CSc2nc3ccccc3[nH]2)cc1	i	-85*	31	-11	-18	98	21	92*	-14	96*
CCc1ccc(C2CC(c3ccc(Cl)cc3)=NNC2=O)cc1 (centres undefined)	i	-82*	6	0	2	94	-8	88*	-22	87*
COc1cccc(CSc2nnc(-c3ccc(F)cc3)o2)c1	i	-91*	15	-1	-9	102	30	96*	5	97*
O=C(COC(=O)c1ccco1)Nc1nc2ccccc2s1	i	?	30	-18	-1	93	-2	94*	11	95*
CCOc1cc(N2CCOCC2)c(OCC)cc1NC(=O)CN1CCC(Cc2ccccc2)CC1	i	12	-5	-5	3	93	/	/	/	/
COc1ccc(CNC(=O)Nc2cccc(Cl)c2)cc1	i	-94*	37	4	10	99	0	97*	14	98*
COCCn1c(SCc2cc(=O)n3ccsc3n2)nnc1-c1ccncc1	i	8	9	-1	-6	95	/	/	/	/
Cc1ccccc1-c1nnc(SCc2ccccc2)o1	i	-96*	-17	-7	4	98	11	99*	8	99*
Oc1[nH]c2ccccc2c1N=Nc1ccccc1Cl	/	/	/	/	4	96	/	/	/	/
COC(=O)c1sc(NC(=O)c2ccoc2C)nc1C	i	-2	5	3	0	92	/	/	/	/
COCCOC(=O)C1=C(C)NC2=C(C(=O)CCC2)C1c1cc2c(cc1Br)OCO2 (centres undefined)	i	-2	-6	-9	36	99	/	/	/	/
CCC(=O)N1CCCC(C)(C(=O)NS(=O)(=O)c2ccccc2Cl)C1 (centres undefined)	/	/	/	/	1	97	/	/	/	/
O=C(c1nnc(Cc2ccc(Cl)cc2)o1)N1CCOCC1	i	20	-6	0	11	100	/	/	/	/
CC(C)=CC(=O)Nc1ccc(OCc2ccccc2)cc1	i	-83*	3	2	-4	103	-16	94*	-5	96*
O=C1COc2ccc(C(=O)COC(=O)Cc3ccsc3)cc2N1	i	-85*	23	1	-7	98	27	95*	11	97*
O=C(COC(=O)c1ccc(Br)o1)Nc1ccc(S(=O)(=O)N2CCCC2)cc1	i	-94*	-24	1	-4	96	0	99*	-4	100*

Screens: PubChem BioAssay, several laboratories
